SMILES strings stand for the structures. This is part of a sample that, as a whole, favours compounds with a hit. Of some 83,000 tested, about 20% had one in any assay.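 Step 1: grow cells in 96-well plates. Step 2: add test compound at a single concentration. Step 3: incubate 48 h. Step 4: record percent growth.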 Unmarked numbers belong to inactive results. Active and inactive are the calls of the source. How the source made its calls: active means growth percent below 10; inactive means the rest.

Common to all, as to test: NCI-60 one-dose screen, 48 h (100 = growth as untreated, 0 = no growth, -100 = all killed)
One assay concerns HCT-15 colon. As to conditions: 10 µM unless noted.
For the next assay, the system named is HT29 colon. As to conditions: 10 µM unless noted.
In a further assay the test system is SNB-75 CNS. As to conditions: 10 µM unless noted.
A further assay relates to SNB-19 CNS. As to conditions: 10 µM unless noted.
Another assay has as its system U251 CNS. The conditions noted are these: 10 µM unless noted.
The next assay has as its system PC-3 prostate. As to conditions: 10 µM unless noted.
The subject of a further assay is SK-MEL-5 melanoma. The conditions noted are these: 10 µM unless noted.
Another assay deals with UACC-62 melanoma. The conditions noted are these: 10 µM unless noted.
A further assay concerns LOX IMVI melanoma. As to conditions: 10 µM.
In the next assay the test system is SN12C renal. The conditions noted are these: 10 µM unless noted.
The test system of a further assay is UO-31 renal. The conditions noted are these: 10 µM unless noted.
For the next assay, the system named is TK-10 renal. As to conditions: 10 µM unless noted.
In a further assay the test system is ACHN renal. The conditions noted are these: 10 µM unless noted.
For the next assay, the system named is CAKI-1 renal. As to conditions: 10 µM unless noted.
For another assay, the system named is CCRF-CEM leukemia. As to conditions: 10 µM unless noted.
The subject of the next assay is MOLT-4 leukemia. As to conditions: 10 µM unless noted.
The next assay has as its system SK-MEL-2 melanoma. The conditions noted are these: 10 µM unless noted.
In another assay the test system is EKVX NSCLC. As to conditions: 10 µM unless noted.
For a further assay, the system named is A498 renal. As to conditions: 10 µM unless noted.
The next assay concerns SK-MEL-28 melanoma. The conditions noted are these: 10 µM unless noted.

Consider `Oc1ccc(N=Cc2ccc(OCc3ccccc3)cc2)cc1`, for which the growth is 96.6% in the assay with HCT-15 colon; 109% in the assay with HT29 colon; 92.1% in the assay on SNB-75 CNS; 91.3% in the assay on SNB-19 CNS; 102% with U251 CNS; 92.5% with PC-3 prostate. Besides, the growth was 92.2% in the assay with SK-MEL-5 melanoma; 88.6% with UACC-62 melanoma; 100% in the assay on LOX IMVI melanoma; 101% in the assay on SN12C renal; 79.9% with UO-31 renal; 99.3% in the assay on TK-10 renal. In addition, the growth in the assay on ACHN renal is 99.7%; with CAKI-1 renal, 98.1%; in the assay with CCRF-CEM leukemia, 82.4%; in the assay on MOLT-4 leukemia, 97.1%.

Turning to `Nc1nnc2cc(F)ccc2n1`, the growth in the assay with HCT-15 colon was 99.4%; in the assay on HT29 colon it was 111%; with SNB-75 CNS, 75.1%; with SNB-19 CNS, 99.2%; in the assay on U251 CNS it was 110%; in the assay with PC-3 prostate it was 96.6%. The growth with SK-MEL-5 melanoma is 114%; with UACC-62 melanoma, 105%; in the assay on LOX IMVI melanoma, 96.3%; with SK-MEL-2 melanoma, 112%; in the assay with EKVX NSCLC it was 96.9%; in the assay with SN12C renal, 89.1%. Besides, the growth was 85% in the assay with UO-31 renal; 126% with TK-10 renal; 105% with A498 renal; 107% in the assay on CCRF-CEM leukemia; 102% with MOLT-4 leukemia.

In the case of `CC(O)C(F)(F)C(F)(F)C(F)(F)F` (stereo not given), the growth in the assay with HCT-15 colon is 88.2%; in the assay with HT29 colon, 99.9%; in the assay on SNB-75 CNS it was 103%; with SNB-19 CNS, 112%; in the assay on U251 CNS, 103%; with PC-3 prostate it was 110%. Further, the growth in the assay on SK-MEL-5 melanoma was 101%; in the assay on UACC-62 melanoma, 115%; with LOX IMVI melanoma, 107%; with SK-MEL-2 melanoma, 111%; in the assay on SN12C renal, 110%; in the assay with UO-31 renal, 95.3%. For the same compound, the growth was 102% in the assay with TK-10 renal; 93.8% in the assay on ACHN renal; 99.2% in the assay on CAKI-1 renal; 120% with A498 renal; 108% in the assay with CCRF-CEM leukemia; 96.4% in the assay with MOLT-4 leukemia.

For the compound `CC(C)(N)CO[C@H]1C[C@H]2CC[C@@]1(C)C2(C)C`, the growth was 90.7% in the assay with HCT-15 colon; 101% in the assay on HT29 colon; 89.3% in the assay with SNB-75 CNS; 103% in the assay with SNB-19 CNS; 96.6% in the assay with U251 CNS; 88.8% with PC-3 prostate. Further, the growth in the assay on SK-MEL-5 melanoma was 86.1%; with UACC-62 melanoma, 101%; with LOX IMVI melanoma it was 98.6%; in the assay with SK-MEL-2 melanoma, 108%; in the assay on SN12C renal, 100%; in the assay on UO-31 renal, 91.8%. The growth in the assay on TK-10 renal is 105%; in the assay on ACHN renal it was 100%; with CAKI-1 renal it was 97%; in the assay with A498 renal it was 81.7%; in the assay on CCRF-CEM leukemia, 105%; in the assay with MOLT-4 leukemia it was 107%.

With `N#Cc1ccc(OC(=O)Nc2cc(Cl)cc(Cl)c2)cc1`, the growth with HCT-15 colon was 3.2% [100 µM] (active); in the assay on HT29 colon, 2.78% [100 µM] (active); in the assay with SNB-75 CNS it was -9.78% [100 µM] (active); with SNB-19 CNS, 15.4% [100 µM]; in the assay with U251 CNS, 4.68% [100 µM] (active); in the assay with PC-3 prostate it was -9.43% [100 µM] (active). The growth is -94.3% [100 µM] (active) with SK-MEL-5 melanoma; -33.1% [100 µM] (active) with UACC-62 melanoma; 5.58% [100 µM] (active) in the assay on SK-MEL-28 melanoma; -42.5% [100 µM] (active) with SK-MEL-2 melanoma; -2.41% [100 µM] (active) in the assay with EKVX NSCLC; -14% [100 µM] (active) in the assay on SN12C renal. Further, the growth is 5.42% [100 µM] (active) in the assay with UO-31 renal; -4.01% [100 µM] (active) with TK-10 renal; 0.368% [100 µM] (active) with ACHN renal; -27.5% [100 µM] (active) in the assay with CAKI-1 renal; -19.7% [100 µM] (active) in the assay on A498 renal; 2.17% [100 µM] (active) with CCRF-CEM leukemia. Moreover, the growth in the assay with MOLT-4 leukemia was -14.4% [100 µM] (active).

As to `O=[N+]([O-])c1ccc2[nH]c(=S)n(/C=C(/c3ccc(Cl)cc3Cl)S(=O)(=O)Cc3ccc(Cl)cc3Cl)c2c1`, the growth with HCT-15 colon is 101%; with HT29 colon, 98.9%; in the assay with SNB-75 CNS, 108%; in the assay on SNB-19 CNS it was 102%; in the assay with U251 CNS it was 98.1%; in the assay on PC-3 prostate it was 94.7%. Besides, the growth in the assay on SK-MEL-5 melanoma was 101%; with LOX IMVI melanoma, 98.6%; with SK-MEL-28 melanoma it was 110%; in the assay with SK-MEL-2 melanoma, 102%; with EKVX NSCLC it was 92.9%; in the assay with SN12C renal it was 94.6%. Further, the growth with UO-31 renal is 97.2%; in the assay with TK-10 renal, 101%; in the assay on ACHN renal, 98.1%; in the assay on CAKI-1 renal, 97.4%; with A498 renal, 103%; in the assay on CCRF-CEM leukemia it was 103%. Further, the growth in the assay with MOLT-4 leukemia was 98.3%.

As to `NNc1ncccn1`, the growth with HCT-15 colon is 106%; in the assay on HT29 colon it was 91.8%; in the assay on SNB-75 CNS, 80.2%; in the assay with SNB-19 CNS, 111%; in the assay on U251 CNS, 102%; in the assay with PC-3 prostate it was 106%. Besides, the growth is 115% in the assay with SK-MEL-5 melanoma; 96.9% in the assay on LOX IMVI melanoma; 106% with SK-MEL-28 melanoma; 90.2% with SK-MEL-2 melanoma; 102% in the assay on EKVX NSCLC; 103% in the assay with SN12C renal. Further, the growth was 83.5% in the assay on UO-31 renal; 92.2% with TK-10 renal; 105% in the assay with ACHN renal; 102% in the assay on CAKI-1 renal; 91.7% in the assay with A498 renal; 109% with CCRF-CEM leukemia. In the assay on MOLT-4 leukemia, the growth is 110%.

For `NCC(O)C(O)C(O)C(O)CO` (stereo not given), the growth was 106% in the assay with HCT-15 colon; 95.9% in the assay on HT29 colon; 91.8% in the assay with SNB-75 CNS; 104% in the assay on SNB-19 CNS; 90.5% in the assay on U251 CNS; 81.4% in the assay on PC-3 prostate. Besides, the growth in the assay on SK-MEL-5 melanoma was 101%; in the assay with LOX IMVI melanoma, 97.8%; with SK-MEL-28 melanoma, 108%; with SK-MEL-2 melanoma it was 96.4%; with EKVX NSCLC, 102%; with SN12C renal it was 96.2%. For the same compound, the growth with UO-31 renal was 93.2%; in the assay on TK-10 renal it was 88.5%; in the assay with ACHN renal it was 105%; in the assay on CAKI-1 renal it was 88.6%; in the assay with A498 renal, 98.6%; in the assay on CCRF-CEM leukemia it was 89.8%. Further, in the assay with MOLT-4 leukemia, the growth is 101%.

Source of the values: PubChem BioAssay (NCI).
